In test [1] the target is Hexokinase-4 (Homo sapiens) + Glucokinase regulatory protein (Homo sapiens) (UniProt P35557+Q14397). In words: qHTS assay for inhibitors of recombinant human GCK-GKRP interaction: HTRF assay (AID 743207).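 Also: 0% = DMSO with GCK present and -100% = DMSO wells lacking GCK.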 Summed up: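 GST-GCK and FLAG-GKRP (5 nM each) were combined with 2 uM S6P in pH 7.1 Hepes/MgCl2/KCl/DTT buffer, then compound and anti-FLAG XL665/anti-GST K antibodies were added. After 60 min at room temperature, HTRF 665/615 nm emission was read.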
Hexokinase-4 (Homo sapiens) + Glucokinase regulatory protein (Homo sapiens), sequence (P35557 whole entry, looked up): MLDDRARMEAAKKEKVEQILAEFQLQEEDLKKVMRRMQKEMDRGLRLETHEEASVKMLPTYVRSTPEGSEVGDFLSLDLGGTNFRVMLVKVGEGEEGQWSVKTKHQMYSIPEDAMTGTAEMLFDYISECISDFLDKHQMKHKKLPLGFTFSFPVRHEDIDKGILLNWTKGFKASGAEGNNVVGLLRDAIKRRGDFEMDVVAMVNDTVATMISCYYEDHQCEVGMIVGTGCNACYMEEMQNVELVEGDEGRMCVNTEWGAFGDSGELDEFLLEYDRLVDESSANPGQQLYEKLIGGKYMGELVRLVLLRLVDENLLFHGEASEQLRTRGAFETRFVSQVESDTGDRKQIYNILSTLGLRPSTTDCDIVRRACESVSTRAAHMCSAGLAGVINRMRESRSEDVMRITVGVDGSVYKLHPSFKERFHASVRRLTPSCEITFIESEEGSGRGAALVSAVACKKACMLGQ
Hexokinase-4 (Homo sapiens) + Glucokinase regulatory protein (Homo sapiens), sequence (Q14397 whole entry, looked up): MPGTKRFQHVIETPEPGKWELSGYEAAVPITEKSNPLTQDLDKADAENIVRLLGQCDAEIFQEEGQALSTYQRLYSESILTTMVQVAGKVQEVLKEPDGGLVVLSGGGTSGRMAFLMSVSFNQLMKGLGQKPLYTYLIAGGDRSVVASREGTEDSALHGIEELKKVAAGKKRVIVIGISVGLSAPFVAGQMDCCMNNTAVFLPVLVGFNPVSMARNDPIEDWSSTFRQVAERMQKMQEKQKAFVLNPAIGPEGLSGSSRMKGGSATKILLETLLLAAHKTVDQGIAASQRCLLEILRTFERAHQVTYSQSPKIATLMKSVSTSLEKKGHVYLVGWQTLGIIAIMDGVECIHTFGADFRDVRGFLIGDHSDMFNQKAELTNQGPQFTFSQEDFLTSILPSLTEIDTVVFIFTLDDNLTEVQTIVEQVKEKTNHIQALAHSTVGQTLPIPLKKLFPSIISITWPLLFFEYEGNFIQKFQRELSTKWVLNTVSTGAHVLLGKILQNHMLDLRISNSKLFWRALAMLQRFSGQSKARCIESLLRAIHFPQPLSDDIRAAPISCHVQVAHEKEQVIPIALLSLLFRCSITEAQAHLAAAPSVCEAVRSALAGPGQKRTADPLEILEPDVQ
(In general: In qHTS, concentration-response curves come from the screen itself.)

Test [2] in a line: qHTS Assay for Identifying Gametocytocidal Compounds (AID 743244). Also: potency is read from the fitted curve at half-maximal effect.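 As to max response: % is scaled to controls: 0 for no effect and ±100 for the full control effect; actives lower the fluorescent signal which means gametocytes are killed.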 Particulars: P. falciparum 3D7 stage III-V gametocytes, alamarBlue, 72 h; max response: stronger effect = lower value. Summed up:
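A resazurin-based viability read-out was applied to mature P. falciparum gametocytes: 72 h compound treatment, then 24 h dye incubation, with falling fluorescence signalling gametocytocidal effect.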

A short description of test [3]: qHTS profiling for inhibitors of Plasmodium falciparum (3D7) proliferation (AID 743322; call rule not given here;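 also: infected erythrocytes exposed to compound for 72 h before lysis; 100% = DMSO vehicle wells and 0% = 0.29 µM artemisinin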). The following applies: P. falciparum 3D7 proliferation; at 28.7 µM (top of the series) unless noted. In outline: (§1)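 Parasite DNA was quantified by SYBR Green I fluorescence (ex 485, em 535 nm) after overnight lysis in saponin/Triton buffer at room temperature. Cultures at 0.3% parasitemia and 2.5% hematocrit were first exposed to compound for 72 h at 37 C; signals were normalised to artemisinin (0.29 uM) and vehicle wells.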

Test [4] in a line: qHTS profiling for inhibitors of Plasmodium falciparum (DD2) proliferation (AID 743323; call rule not given here). The following applies: lower = more inhibition; at 28.7 µM (top of the series) unless noted. Summed up: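 P. falciparum Dd2-infected erythrocytes (0.3% parasitemia, 2.5% hematocrit) exposed 72 h at 37 C, 5% CO2. Lysis with SYBR Green, overnight at room temperature, fluorescence 485/535 nm; normalized to 0.29 uM artemisinin and DMSO.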

Test [5] is described as follows: qHTS profiling of the MIPE4 collection as inhibitors of Plasmodium falciparum (3D7) proliferation (AID 743344; call rule not given here;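 also: scaled between DMSO vehicle wells and 0.29 µM artemisinin as full inhibition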). The following applies: P. falciparum 3D7 in erythrocytes, SYBR Green DNA fluorescence, 72 h; at 28.5 µM (top of the series) unless noted. Summed up:
as §1

Test [6] can be described thus: qHTS profiling of the MIPE4 collection as inhibitors of Plasmodium falciparum (DD2) proliferation (Rep 2) (AID 743346; call rule not given here). The following applies: P. falciparum Dd2 in erythrocytes, SYBR Green DNA, 72 h; at 28.5 µM (top of the series) unless noted. Summed up: as §1
Test [7] in a line: High-throughput drug toxicity screening in the BPDCN cell line Gen2.2 (AID 1224824; call rule not given here;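 also: cells exposed to compounds for 48 h before reading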). The following applies: Gen2.2 BPDCN cells; at 45.8 µM (top of the series) unless noted. In outline:
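Gen2.2 cells (500/well) in phenol red-free RPMI with 10% FBS were exposed to compounds for 48 h at 37 °C, 5% CO2. Viability was read by CellTiter-Glo luminescence and normalized to DMSO (100%) and 9.2 uM bortezomib (0%).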

The nature of test [8]: High-throughput drug toxicity screening in the BPDCN cell line Cal-1 (AID 1224825; call rule not given here). The following applies: Cal-1 BPDCN cell viability, qHTS; at 45.8 µM (top of the series) unless noted. Summed up: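 Viability of the BPDCN line Cal-1 is measured as ATP-based luminescence (CellTiter-Glo) following 48 h incubation with compounds. Percent activity uses DMSO-treated wells as 100% and 9.2 uM bortezomib as 0%.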

The nature of test [9]: qHTS assay for measurement of the activity of small molecule inhibitors on Zika virus induced Caspase-3 activity in human iPSC derived neural progenitor cells (hNPCs) (AID 1224857). Also: % of control where 0% means no effect; nearly all actives have a fitted effect of over 65% in size. In outline: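 Quantitative HTS format: human iPSC neural progenitors, 1 h compound pretreatment, ZIKV 2 FFU/cell for 6 h at 37 C. Percent inhibition derived from luminescent caspase-3/7 signal between uninfected and infected controls.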

Test [10] is described as follows: qHTS assay for measurement of the activity of small molecule inhibitors on Zika virus induced Caspase-3 activity in human astrocytoma cells (AID 1224859).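 Also: plate controls were ZIKV-infected untreated cells for no effect and uninfected cells for full effect.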 Summed up: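 Readout is luminescence from Caspase-Glo 3/7 added after a 6 h ZIKV infection (2 FFU/cell) of compound-pretreated (1 h) SNB-19 cells; data expressed as % inhibition versus uninfected and infected wells.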

Test [11] is described as follows: qHTS profiling for inhibitors of Plasmodium falciparum (HB3) proliferation (AID 743324).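 Also: 100% = DMSO vehicle wells and 0% = artemisinin-treated control wells.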 The following applies: Plasmodium falciparum HB3 blood-stage proliferation; at 28.7 µM (top of the series) unless noted. In outline:
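SYBR Green fluorescence (485 ex/535 em) of lysed cultures, incubated overnight at room temperature in the dark, quantifies parasite DNA. Infected erythrocytes at 0.3% parasitemia and 2.5% hematocrit were exposed 72 h; values normalized to DMSO and 0.29 uM artemisinin controls.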

The nature of test [12]: qHTS profiling of the MIPE4 collection as inhibitors of Plasmodium falciparum (DD2) proliferation (AID 743345; call rule not given here). The following applies: P. falciparum Dd2 in erythrocytes, SYBR Green DNA, 72 h; at 28.5 µM (top of the series) unless noted. Summed up: as §1
A short description of test [13]: qHTS Screen of the MIPE 4.0 Collection Against Ewings Sarcoma (TC71) (AID 1259253). Also: potency is read from the fitted curve at half-maximal effect; nearly all actives have a fitted effect of over 40% in size. Summed up:
(§2)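 Here, cells in 5% FBS RPMI were exposed for two days (48 h) to compound dilutions added four hours after plating. ATP-based CellTiter-Glo luminescence measured viability, normalized to vehicle and no-cell blanks.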

The nature of test [14]: qHTS assay for cell viability of HEK293 cells (AID 743288). Also: % is scaled to controls: 0 for no effect and ±100 for the full control effect; nearly all actives have a fitted effect of over 50% in size. Particulars: ATP luminescence (CellTiter-Glo), 18 h; max response: stronger effect = lower value. In outline:
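After 18 h compound exposure at 37 C, parental HEK293 cells (2,000/well) are lysed with CellTiter-Glo and luminescence is read following 30 min at room temperature.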

Test [15] can be described thus: qHTS assay for cell viability of the p53RE-bla HCT-116 cell line (AID 743292). Also: % is scaled to controls: 0 for no effect and ±100 for the full control effect; nearly all actives have a fitted effect of over 55% in size. In outline: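 CellSensor p53RE-bla HCT-116 cells, 4,000/well, preincubated 5 h at 37 C, then exposed to compounds in DMSO for 16 h at 37 C. Viability read as CellTiter-Glo luminescence (intracellular ATP) after 30 min at room temperature.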
A short description of test [16]: qHTS Screen of the MIPE 4.0 Collection Against Ewings Sarcoma (EW8) (AID 1259255). Also: potency is read from the fitted curve at half-maximal effect; nearly all actives have a fitted effect of over 35% in size. Summed up:
as §2

A short description of test [17]: qHTS profiling of the MIPE4 collection as inhibitors of Plasmodium falciparum (HB3) proliferation (AID 743347; call rule not given here;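 also: plate controls were DMSO vehicle wells for no effect and artemisinin wells for full effect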). The following applies: P. falciparum HB3 in erythrocytes, SYBR Green DNA, 72 h; at 28.5 µM (top of the series) unless noted. In outline:
as §1

Test [18] in a line: qHTS Screen of the MIPE 4.0 Collection Against Ewings Sarcoma (RDES) (AID 1259252). Also: potency is read from the fitted curve at half-maximal effect; nearly all actives have a fitted effect of over 35% in size. Summed up:
as §2

Where “and” joins values, the source holds several entries; their conditions need not be identical. Equal entries are not always repeated. Results filed as inconclusive are left out. Calls of active or inactive are those of the source. Unless noted, calls follow the shape of the dose curve; as a rule, active = well fitted curve in the direction sought with a large enough effect; inconclusive = small, poorly fitted or top-dose-only effect, or another doubt; inactive = no such curve, though single readings can be large; an effect the other way counts as inactive or inconclusive.

With `Nc1nc2ccc(OC(F)(F)F)cc2s1`, in test [1], the result was inactive. The max response in test [2] is 5.46% (inactive) and 13.2% (inactive). Further, the remaining parasite growth % (stronger effect = lower value) in test [3] came out at 105%. Also, the activity, percent of control in [4] turned out to be 105%. This compound also came in with a parasite growth, % of DMSO control in test [5] of 7.34%. In [6], this compound registered a parasite growth, % of control (lower = inhibition) of 33.2%. For the same compound, in [7], the cell viability, % of control (lower = more cytotoxic) is 93.2%. In addition, the viability (% of control) in [8] came to 103%. Besides, the Potency entry in [9] and in test [10] was “inactive” in each case.

Take `NC(=O)c1ccc(-c2nc(-c3ccc4c(c3)OCCO4)c(-c3ccccn3)[nH]2)cc1`: in test [3], the remaining parasite growth % (stronger effect = lower value) amounted to 15.5%. Besides, the activity, percent of control in [4] was 4.9%. Moreover, in test [11], the remaining proliferation (% of control), lower = more inhibition was 13.2%. This compound returned a parasite growth, % of DMSO control in test [5] of 25.9%. For the same compound, in test [12], the parasite growth remaining, % of DMSO control (lower = more inhibition) amounted to 18.9%. The compound also returned a parasite growth, % of control (lower = inhibition) in test [6] of 18.6%. The cell viability, % of control (lower = more cytotoxic) in test [7] is 607%. For the same compound, in test [8], the viability (% of control) was found to be 102%. Further, the Potency entry in [9] and in test [10] was “inactive” each time. In addition, the Potency in test [13] was 23.5 µM (active).

In the case of `C[C@]12CCC(=O)C=C1CC[C@@H]1[C@@H]2[C@@H](O)C[C@@]2(C)[C@H]1CC[C@]2(O)C(=O)CO`, the result in test [1] was inactive. For the same compound, the max response in [2] was 5.84% (inactive) and 30.7% (inactive); in test [14], -17.5% (inactive). Moreover, the Potency entry in test [15], in test [9] and in test [10] was “inactive” each time. Moreover, in [3], the remaining parasite growth % (stronger effect = lower value) was determined as 98.9%. The activity, percent of control in [4] stood at 92.4%.

Regarding `Cn1cnc2c(F)c(Nc3ccc(Br)cc3Cl)c(C(=O)NOCCO)cc21`, in test [2], the max response is 17.6% (inactive). Besides, in test [3], the remaining parasite growth % (stronger effect = lower value) was determined as 91.2%. Moreover, the activity, percent of control in [4] turned out to be 90.2%. This compound also showed a remaining proliferation (% of control), lower = more inhibition in [11] of 94.6%. The compound also displayed a parasite growth, % of DMSO control in test [5] of 58.2%. Further, the parasite growth remaining, % of DMSO control (lower = more inhibition) in [12] turned out to be 95.9%. The compound also registered a parasite growth, % of control (lower = inhibition) in [6] of 57.1%. Besides, in [7], the cell viability, % of control (lower = more cytotoxic) is 4.9%. Besides, the viability (% of control) in test [8] came out at 23.1%. The Potency entry in [9] and in test [10] was “inactive” throughout. In addition, the Potency is 16.6 µM (active) in [13] and 2.64 µM (active) in test [16].

For `Cn1cc(-c2ccc3nnc(C(F)(F)c4ccc5ncccc5c4)n3n2)cn1`, the max response in test [2] is -4.32% (inactive). The remaining parasite growth % (stronger effect = lower value) in test [3] was 40.4%. For the same compound, in [4], the activity, percent of control was 62.2%. The same compound displayed a remaining proliferation (% of control), lower = more inhibition in [11] of 17.3%. The parasite growth, % of DMSO control in test [5] worked out at 24.5%. Besides, the parasite growth remaining, % of DMSO control (lower = more inhibition) in [12] came to 70.3%. Besides, the parasite growth, % of control (lower = inhibition) in [6] was 41.1%. In addition, the growth, % of control in test [17] amounted to 35.2%. Also, the cell viability, % of control (lower = more cytotoxic) in test [7] stood at 55.7%. Moreover, the viability (% of control) in [8] is 64.2%. The Potency entry in [9] and in test [10] was “inactive” each time.

As to `COc1cc(Nc2ncc3c(n2)-c2ccc(Cl)cc2C(c2c(F)cccc2OC)=NC3)ccc1C(=O)O`, in test [2], the max response was -8.12% (inactive). Besides, in [3], the remaining parasite growth % (stronger effect = lower value) worked out at 89.5%. Moreover, the activity, percent of control in test [4] stood at 78.1%. The remaining proliferation (% of control), lower = more inhibition in test [11] worked out at 61.2%. For the same compound, the parasite growth, % of DMSO control in test [5] stood at 24.7%. In addition, the parasite growth remaining, % of DMSO control (lower = more inhibition) in test [12] was 69.6%. The compound further had a parasite growth, % of control (lower = inhibition) in test [6] of 39.4%. Besides, the growth, % of control in test [17] was determined as 30.2%. Moreover, the cell viability, % of control (lower = more cytotoxic) in test [7] amounted to 24.8%. Besides, in [8], the viability (% of control) amounted to 28.7%. The Potency entry in [9] and in test [10] was “inactive” in each case. The figures for the Potency in test [13] and in [16] were 1.87 µM (active) and 0.0743 µM (active), respectively.

`Cc1cc(-c2nnc3n2CCCCC3)c(C)n1-c1ccc(F)cc1`: in test [2], the Potency was 18.7 µM (active). In addition, the remaining parasite growth % (stronger effect = lower value) in [3] worked out at 7.99%. Besides, in test [4], the activity, percent of control was found to be 9.31%. Also, the remaining proliferation (% of control), lower = more inhibition in test [11] was determined as 0.91%.

Turning to `CC(C)c1onc(-c2c(Cl)cccc2Cl)c1COc1ccc(/C=C/c2cccc(C(=O)O)c2)c(Cl)c1`, the max response in test [2] is 14.5% (inactive). Besides, in test [3], the remaining parasite growth % (stronger effect = lower value) worked out at 28.5%. For the same compound, the activity, percent of control in test [4] is 74.9%. The same compound gave a remaining proliferation (% of control), lower = more inhibition in test [11] of 71.7%.

In the case of `O=c1[nH]c(-c2ccc(C(F)(F)F)cc2)nc2c1CSCC2`, in test [2], the max response is 12% (inactive). Besides, in [3], the remaining parasite growth % (stronger effect = lower value) is 106%. In addition, the activity, percent of control in [4] was 103%. The remaining proliferation (% of control), lower = more inhibition in test [11] is 29.8%. Also, the parasite growth, % of DMSO control in test [5] turned out to be 74.2%. Also, the parasite growth, % of control (lower = inhibition) in test [6] is 74.7%. Also, the growth, % of control in test [17] was found to be 86.7%. In addition, the cell viability, % of control (lower = more cytotoxic) in test [7] was determined as 117%. The viability (% of control) in test [8] was found to be 114%. In addition, the Potency result in [9] and in [10] was “inactive” throughout. Besides, the Potency was 23.5 µM (active) in [18] and 20.9 µM (active) in test [16].

Source of the values: PubChem BioAssay (NCATS).
